# Results taken from PubChem BioAssay AID488965 (Broad Institute, 2010).
# Out of some 340,000 compounds screened, about 210 (0.062%) were called active. Rule as the data show it: active = inhibition above about 30% (passing the limit was not always enough); inconclusive = no clear call, values can overlap the other calls. The full list was thinned out, with actives kept by preference.
# Tested on: PvdQ acylase [Pseudomonas aeruginosa LESB58]
# Assay: P. aeruginosa PvdQ acylase inhibitors, primary screen, biochemical, fluorescence, plate reader and imaging, single point (AID 488965);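 also: 0% = vehicle neutral wells and 100% = reference inhibitor wells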
# Conditions: purified PvdQ acylase, at 10 µM, active compounds read high
row,Structure (SMILES),inhibition
1,O=C(/C=C/c1ccccc1Cl)Nc1ccc(S(=O)(=O)Nc2ncccn2)cc1,-4.75% (inactive)
2,COc1ccc(/C(N)=N/OC(=O)CCCc2ccccc2)cc1,12.9% (inactive)
3,COc1ccc(OC)c(NC(=O)COC(=O)Cc2ccsc2)c1,7.79% (inactive)
4,O=C(CSc1nnc(-c2cccnc2)n1CCc1ccccc1)NCc1ccccc1,-11.6% (inactive)
5,COc1ccc(-c2ocnc2C(=O)Nc2ccc3c(c2)CCC3)cc1,0.782% (inactive)
6,C/C(Cc1ccccc1)=N\NC(=O)CNC(=O)c1cccc(Br)c1,2.03% (inactive)
7,O=C(c1cccs1)C1C(c2ccc(Br)cc2)NC(=S)NC1(O)C(F)(F)F (stereo not drawn),-1.76% (inactive)
8,COc1ccc(S(=O)(=O)N(C)C[C@H]2Oc3ccc(NS(=O)(=O)c4cccs4)cc3CC(=O)N([C@H](C)CO)C[C@H]2C)cc1,3.49% (inactive)
9,CCC(C(=O)NC1CCCC1)N(C(=O)Cn1nnc(-c2ccc(C)o2)n1)c1ccc(OC)c(OC)c1 (stereo not drawn),-6.8% (inactive)
10,Cc1ccc(S(=O)(=O)NCCSC(C)(C)C)cc1,6.35% (inactive)
11,OC(CNCC1CCCO1)Cn1c2ccc(Br)cc2c2cc(Br)ccc21 (stereo not drawn),-10.5% (inactive)
12,CCOC(=O)N1CCN(Cc2nc3ccc([N+](=O)[O-])cc3c(=O)n2-c2cccc(OC)c2)CC1,-6.54% (inactive)
13,CCOc1cc(C(=O)N(Cc2ccccc2)c2ccc(C)cc2)ccc1OCC(=O)N1CCOCC1,-12.7% (inactive)
14,CC1(C)Oc2ccc(C(=O)N3CCOCC3)cc2N(CC(=O)Nc2ccccc2)C1=O,-16.2% (inactive)
15,O=C(N/N=C/c1ccc(Cl)cc1)c1nc2ccc([N+](=O)[O-])cc2c(=O)[nH]1,-8.55% (inactive)
16,COc1cccc(C2=CC(=O)C[C@H](c3ccc(F)cc3)C2)c1OC,-13.7% (inactive)
17,O=C(NCC(=O)N(Cc1cccs1)C(C(=O)NC1CCCCC1)c1ccco1)c1cccs1 (stereo not drawn),-5.29% (inactive)
18,Cc1cc(NC(=O)c2ccccc2C)no1,11.3% (inactive)
19,O=C(Nc1c2c(nn1-c1ccc(F)cc1)CS(=O)C2)C12CC3CC(CC(C3)C1)C2 (stereo not drawn),-15.9% (inactive)
20,N#Cc1cc([N+](=O)[O-])ccc1Oc1cccc(/C=N/NC(=O)c2ccc(Cl)cc2)c1,65.3% (active)

row,Structure (SMILES),inhibition
1,CC(=O)Nc1ccc(C(=O)OCC(=O)Nc2ccc([N+](=O)[O-])cc2C(F)(F)F)cc1,-15.1% (inactive)
2,COc1ccccc1C1=CC(=O)C[C@H](c2ccc(F)cc2)C1,2.08% (inactive)
3,CC(Sc1nnc(Cc2ccc([N+](=O)[O-])cc2)o1)C(N)=O (stereo not drawn),5.89% (inactive)
4,CC(=O)c1nn(-c2ccc(C)cc2)cc1C(=O)c1cccc(Br)c1,-6.55% (inactive)
5,O=C(CN1CCSCC1)N/N=C/c1ccc(F)cc1F,-7.29% (inactive)
6,Cc1cc(C)cc(NC(=O)C(c2ccccc2)N2CCN(CC(=O)N3CCCC3)CC2)c1 (stereo not drawn),-12.8% (inactive)
7,NS(=O)(=O)c1ccc(CCNC(=O)CN2C(=O)c3ccccc3S2(=O)=O)cc1,0.254% (inactive)
8,CCc1ccccc1S(=O)(=O)Cc1ccc(C(=O)NCCc2ccccc2)o1,-14.5% (inactive)
9,O=C(N/C(=C/c1ccc(Cl)cc1)C(=O)N1CCCCC1)c1ccco1,-10.7% (inactive)
10,Cc1ccc2nc(SCC(=O)N3CCN(c4ccccc4)CC3)nc(=O)n2c1,-4.06% (inactive)
11,COc1ccc(-c2[nH]ncc2CN(C)Cc2cccnc2)c(F)c1,-16.1% (inactive)
12,CCCCN1CC(COc2ccccc2)Oc2cccc(F)c2S1(=O)=O (stereo not drawn),-16% (inactive)
13,COc1ccc(Cl)cc1C(=O)OCC(=O)NCc1cccs1,-17.2% (inactive)
14,CCCCCC1CC(COc2ccccc2)OC1=O (stereo not drawn),44.8% (active)
15,COc1ccc(CNS(=O)(=O)c2ccc(NC(=O)N3CCCCC3)cc2)cc1,1.88% (inactive)
16,COc1ccc(S(=O)(=O)N2C[C@H]3CON(C)[C@H]3C[C@H]2c2cccc(Br)c2)cc1,4.46% (inactive)
17,CCOc1ccc(/C(O)=C2/C(=O)C(=O)N(Cc3cccnc3)C2c2ccc(N(C)C)cc2)c(C)c1 (stereo not drawn),-1.75% (inactive)
18,CCOC(=O)C1(Cc2ccc(O)cc2)NC(c2ccccc2F)C2C(=O)N(C)C(=O)C21 (stereo not drawn),-8.27% (inactive)
19,COc1ccc(-c2cc3ncccc3cn2)cc1,48.1% (active)
20,C/C(=N\NC(=O)Cc1ccccc1[N+](=O)[O-])c1cccnc1,-8.6% (inactive)

row,Structure (SMILES),inhibition
1,O=C(O)c1ccc(OCC2CCCO2)cc1 (stereo not drawn),-9.45% (inactive)
2,O=S(=O)(O)c1cc2onnc2c2ccccc12,-19.4% (inactive)
3,CC1=C(C(=O)Nc2cc(C)ccn2)C(c2cnn(C)c2)C2=C(CC(c3ccccc3)CC2=O)N1 (stereo not drawn),-10.4% (inactive)
4,COc1ccc(Cn2cc(CN3CCS(=O)(=O)N(Cc4ccc(-c5cccc(Cl)c5)cc4)C(C)C3=O)nn2)cc1 (stereo not drawn),6.04% (inactive)
5,Cc1ccc(C(c2sc3nc(C)nn3c2O)N2CCN(c3ccc(F)cc3)CC2)cc1 (stereo not drawn),-4.54% (inactive)
6,O=C(Nc1ccc(Cl)cc1)c1cccc(OC(=S)N2CCOCC2)c1,-4.62% (inactive)
7,Cc1c(C(=O)NCCN2CCOCC2)sc2nc(-c3ccc(F)cc3)cn12,-12.4% (inactive)
8,O=C(CCCOc1ccccc1)NCc1ccco1,-2.34% (inactive)
9,COc1cccc(NC(=O)c2ccccc2N(Cc2ccccc2)S(C)(=O)=O)c1,-17.2% (inactive)
10,Cc1ccc(CNC(=O)CC(NC(=O)c2ccccc2)c2ccccc2)cc1 (stereo not drawn),-6.05% (inactive)
11,CN1CCN(S(=O)(=O)c2ccc(Nc3ccc(F)cc3)nc2)CC1,4.04% (inactive)
12,Cc1nc2nc(C)c(CCC(=O)N3CCN(c4ccccc4)CC3)c(C)n2n1,-9.01% (inactive)
13,CCCCCN(C(=O)NC(=O)Nc1ccccc1OC)S(C)(=O)=O,-5.97% (inactive)
14,NS(=O)(=O)c1ccc(NC(=S)N2CCCC2)cc1,9.11% (inactive)
15,CCOC(=O)c1cc2cc3ccccc3cc2oc1=O,65.9% (active)
16,Cc1csc(NC(=O)Nc2ccccc2[N+](=O)[O-])n1,-8.58% (inactive)
17,Cc1ccc(CNS(=O)(=O)CCNC(=O)c2ccccc2)cc1,0.203% (inactive)
18,Cc1cccc(N2CCN(C(=O)c3cccc(N4C(=O)C5C6C=CC(C6)C5C4=O)c3)CC2)c1C (stereo not drawn),-11.5% (inactive)
